Assay results published in PubChem BioAssay.
Values joined by “and” are separate entries in the source; they are usually repeats but may differ in a detail not shown here. Equal values may be shown once. Active and inactive are the calls of the source. Unless noted, the rule behind the calls is not given here.

Assays:
[1] = circadian clock period modulators, cell-based, LOPAC library, luminescence reporter (AID 2774); conditions: circadian reporter cells, at 7 µM, actives lie on both sides;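 note: values are relative to mean of DMSO wells on each plate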
[2] = tested on: Hepatitis C virus NS3 helicase; assay: HCV NS3 helicase inhibitors, primary screen, biochemical, fluorescence polarization, LOPAC1280 library (AID 687035; in the data active = inhibition above about 37%); conditions: Purified HCV NS3 helicase, Cy5-dT15 ssDNA binding fluorescence polarization; stronger effect = higher value; concentration not given here
[3] = Cy5 fluorescence quenching or enhancement artefacts, artefact control for HCV NS3 helicase inhibitor project, biochemical, LOPAC1280 (AID 687037); conditions: Cy5-DNA-NS3h complex fluorescence interference counterscreen
[4] = sensitizers of A549 cells to miR-34 induction, primary screen, imaging, A549 dox-inducible miR-34, nuclei and caspase counts (AID 1347080;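 active = compounds whose cell count with miR-34 switched on is under 0.7 times the count with it off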); conditions: A549 miR-34 inducible, Hoechst nuclei count, 48 h
[5] = phospholipid biosynthesis inhibitors in animal cells, primary screen, cell-based, LOPAC library, screen 4 (AID 1347384); conditions: phospholipid biosynthesis inhibition screen, at 10 µM
[6] = viability rescue of complex I mutant cybrids, primary screen, cell-based, galactose medium, ATP luminescence (AID 1645843;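 active = z-score of at least 1.8 in each of two replicates, scored against plate mean and spread of sample wells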;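 note: positive z means more ATP and so rescue of galactose-driven cybrid death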); conditions: complex I mutant cybrid cells, 72 h, stronger effect = higher value
[7] = inhibitors of Cryptococcus chitosan production, flow cytometry, Cibacron Brilliant Red staining (AID 1347148); conditions: Cryptococcus neoformans chitosan, stronger effect = lower value; at 10 µM unless noted;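 note: compound exposure lasted three days at 37 degrees C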
[8] = hESC survival regulators, cell-based (AID 493140); conditions: human embryonic stem cell survival screen; stronger effect = higher value;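 note: cells exposed to compounds for four days before counting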
[9] = measured here: relative caspase fold change +Dox/-Dox
[10] = measured here: total cells with miR-34 induction, stronger effect = lower value
[11] = measured here: total cells without miR-34 induction

Compound	period change [1]	inhibition [2]	fluorescence ratio (interference) [3]	fold change ([4]; stronger effect = lower value)	fold change [4, 9]	cell count [4, 10]	cell count [4, 11]	outcome [5]	z-score [6]	fold change ([4]; stronger effect = lower value, cell number ratio, induced over uninduced)	fold fluorescence [7]	survival [8]
C=CCN1C[C@@H](C)N([C@H](c2ccc(C(=O)N(CC)CC)cc2)c2cccc(OC)c2)C[C@@H]1C	0 h (inactive)	-3% (inactive)	1 (inactive)	1.1 (inactive)	1.18	8780	7950	inactive	-0.39 (inactive)			
Oc1ccc2c3c1O[C@H]1c4[nH]c5ccccc5c4C[C@@]4(O)C(C2)N(CC2CC2)CCC314 (some centres undefined)	0.005 h (inactive)	-4% (inactive)	1 (inactive)	1.01 (inactive)	1.69	8190	8080	inactive	-0.835 (inactive)			
C=CCN1CCC23c4c5ccc(O)c4O[C@H]2C(=O)CC[C@@]3(O)C1C5 (some centres undefined)	-0.035 h (inactive)	-4% (inactive)	1 (inactive)	1.07 (inactive)	1.06	11300	10600	inactive	0.37 (inactive)			
CCCCCCCCCCCCCC(=O)O[C@@H]1[C@@H](C)[C@@]2(O)[C@@H](C=C(CO)C[C@@]3(O)C(=O)C(C)=C[C@@H]23)C2C(C)(C)[C@@]21OC(C)=O (some centres undefined)	-1.74 h (active)	-2% (inactive)	1 (inactive)		1.62	418	618	inactive	-1.38 (inactive)	0.676 (active)		
CCOC(=O)CN1C(=O)CC(C[C@@H](O)C2C[C@@H](C)C[C@H](C)C2=O)CC1=O (some centres undefined)				1.01 (inactive)	1.21	4960	4910				10.9 [at 136.1 µM] (inactive)	
NC(CCP(=O)(O)O)C(=O)O (centres undefined)	0.135 h (inactive)	-3% (inactive)	1 (inactive)	1.04 (inactive)	2.08	10400	9940	inactive	0.32 (inactive)			
c1ccc2cc(CC3=NCCN3)ccc2c1	0.04 h (inactive)	-3% (inactive)	1 (inactive)	1.06 (inactive)	1.69	11100	10500	inactive	0.28 (inactive)			
N=C(N)c1ccc(CS(=O)(=O)F)cc1		-2% (inactive)	1 (inactive)	1.04 (inactive)	1.07	11100	10700	inactive	0.445 (inactive)			
CCCCC[C@@H](/C=C/C=C\C/C=C\C/C=C\CCCC(=O)O)OO				0.973 (inactive)	0.92	5790	5950				5.13 [at 1 µM] (inactive)	120 (inactive)
CC(N)c1cccc(Cl)c1Cl (centres undefined)	0.03 h (inactive)	-2% (inactive)	1 (inactive)	1.05 (inactive)	0.961	10200	9670	inactive	0.12 (inactive)			
CC(C)(C)OC(=O)NC1[C@H]2CNC[C@@H]12 (some centres undefined)				1.05 (inactive)	1.39	11400	10800	inactive	0.37 (inactive)			
CCNC(=O)[C@H]1O[C@@H](n2cnc3c(N)ncnc32)C(O)[C@H]1O (some centres undefined)	-0.025 h (inactive)	0% (inactive)	1 (inactive)	1.03 (inactive)	1.36	9250	8960	inactive	0.625 (inactive)			
CCCCC/C=C\C[C@@H](/C=C/C=C\C/C=C\CCCC(=O)O)OO				0.888 (inactive)	1.25	5520	6220				6.04 [at 1 µM] (inactive)	111 (inactive)
CN1CCC[C@@H]1Cc1c[nH]c2ccc(Nc3ncccc3[N+](=O)[O-])cc12				1.01 (inactive)	1.84	7590	7510	inactive	-0.89 (inactive)			
COc1cc(C(O)CN)ccc1O (centres undefined)	-0.145 h (inactive)	-3% (inactive)	1 (inactive)	1.05 (inactive)	2.66	11000	10500	inactive	0.4 (inactive)			
CCCCCCCCCCCCCCCCOC[C@@H](COP(=O)([O-])OCC[N+](C)(C)C)OC(C)=O				0.883 (inactive)	0.996	4960	5620				4.51 (inactive) and 4.92 (inactive)	78.6 (inactive)
N#CC(=Cc1ccc(O)c(O)c1)C(N)=S	-0.06 h (inactive)	3% (inactive)	0.9 (inactive)	0.981 (inactive)	1.34	9410	9590	inactive	-0.465 (inactive)			
CCCCCC1OC1C/C=C\CCCCCCCC(=O)O (centres undefined)				0.986 (inactive)	1.2	5980	6070				4.22 [at 1 µM] (inactive)	100 (inactive)
